Experimental data from PubChem BioAssay (EPA / NIEHS).
The source holds several records for some structures; these can differ, active in one and inactive in another. Activity calls are given as the source filed them. Rule for the calls: active = hit-call score of the fitted dose curve at least 0.9, where 1 is the maximum; inactive = score below 0.9.

How the values were obtained:
[1] = read-out: Monocyte Chemoattractant Protein-1 (MCP1), CCL2 (gene 6347); test: BSK_LPS_MCP1: BioMAP Diversity Plus: LPS Assay for Monocyte Chemoattractant Protein-1 (MCP1) Biomarker Activity (AID 2283081); conditions: primary human HUVEC with PBMC; actives raise or lower the signal
Procedure, shortened: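 ELISA read-out of MCP-1 after 24 h chemical dosing of a human umbilical vein endothelial cell/peripheral blood mononuclear cell co-culture stimulated with LPS. Gain or loss of signal fitted relative to DMSO controls.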

[2] = BSK_LPS_PGE2: BioMAP Diversity Plus: LPS Assay for Prostaglandin E2 (PGE2) Biomarker Activity (AID 2283082); conditions: primary human HUVEC with PBMC; actives raise or lower the signal
Procedure, shortened: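 Endpoint derived from bidirectional curve fitting versus DMSO of ELISA-measured PGE2 in LPS-stimulated human primary vascular co-culture (HUVEC with PBMC) harvested at 24 h.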

[3] = read-out: Macrophage colony-stimulating factor (MCSF), CSF1 (gene 1435); test: BSK_LPS_MCSF: BioMAP Diversity Plus: LPS Assay for Macrophage colony-stimulating factor (MCSF) Biomarker Activity (AID 2283083); conditions: primary human HUVEC with PBMC; actives raise or lower the signal
Procedure, shortened: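 HUVEC + PBMC co-culture (human primary), 24 h post-dose; M-CSF by ELISA; gain/loss of signal fitted bidirectionally vs DMSO baseline.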

[4] = read-out: Tissue Factor, F3 (gene 2152); test: BSK_LPS_TissueFactor: BioMAP Diversity Plus: LPS Assay for Tissue Factor Biomarker Activity (AID 2283084); conditions: primary human HUVEC with PBMC; actives raise or lower the signal
Procedure, shortened: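 HUVEC/PBMC co-culture, LPS-activated; CD142 ELISA read 24 h post-dose; bidirectional curve fit vs DMSO negative control.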

[5] = read-out: Tumor necrosis factor (Homo sapiens) (UniProt P01375); test: BSK_LPS_TNFa: BioMAP Diversity Plus: LPS Assay for Tumour Necrosis Factor alpha (TNFa) Biomarker Activity (AID 2283085); conditions: primary human HUVEC with PBMC; actives raise or lower the signal
Procedure, shortened: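 Primary human vascular co-culture of HUVEC and PBMC; TNFa ELISA 24 h after treatment, analysed as increase or decrease relative to DMSO control.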

[6] = read-out: Vascular cell adhesion molecule 1 (VCAM1), VCAM1 (gene 7412); test: BSK_LPS_VCAM1: BioMAP Diversity Plus: LPS Assay for Vascular cell adhesion molecule 1 (VCAM1) Biomarker Activity (AID 2283086); conditions: primary human HUVEC with PBMC; actives raise or lower the signal
Procedure, shortened: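 Primary human vascular co-culture (umbilical vein endothelium plus PBMC) stimulated with LPS received chemical; 24 h later VCAM-1 was read by ELISA. Overt cytotoxicity was assessed by sulforhodamine B staining of parallel cultures at the same time point.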

[7] = read-out: CD38, CD38 (gene 952); test: BSK_SAg_CD38: BioMAP Diversity Plus: SAg Assay for CD38 Biomarker Activity (AID 2283087); conditions: primary human HUVEC with PBMC; actives raise or lower the signal
Procedure, shortened: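 Fluorescence ELISA of cell-surface CD38 served as the read-out, with either increase or decrease fitted against DMSO controls. Cells were a human umbilical vein endothelium plus PBMC co-culture under SEB/TSST-1 stimulation, measured 24 h after dosing.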

[8] = read-out: CD40, CD40 (gene 958); test: BSK_SAg_CD40: BioMAP Diversity Plus: SAg Assay for CD40 Biomarker Activity (AID 2283088); conditions: primary human HUVEC with PBMC; actives raise or lower the signal
Procedure, shortened: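 HUVEC/PBMC co-culture, 24 h post-dose; CD40 by ELISA, fluorescence intensity; bidirectional fit vs DMSO negative control.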

[9] = read-out: CD69, CD69 (gene 969); test: BSK_SAg_CD69: BioMAP Diversity Plus: SAg Assay for CD69 Biomarker Activity (AID 2283089); conditions: primary human HUVEC with PBMC; actives raise or lower the signal
Procedure, shortened: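 Values derive from bidirectional fitting relative to DMSO vehicle. Cells: umbilical vein endothelium plus peripheral blood mononuclear cells, treated 24 h before fluorescent ELISA for CD69.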

[10] = read-out: Monocyte Chemoattractant Protein-1 (MCP1), CCL2 (gene 6347); test: BSK_SAg_MCP1: BioMAP Diversity Plus: SAg Assay for Monocyte Chemoattractant Protein-1 (MCP1) Biomarker Activity (AID 2283090); conditions: primary human HUVEC with PBMC; actives raise or lower the signal
Procedure, shortened: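 MCP-1 levels in the endothelial–PBMC SAg co-culture were quantified by ELISA at 24 h post-dosing; both increases and decreases versus DMSO scored. Cytotoxicity monitored by SRB total protein in parallel cultures.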

[11] = read-out: E-selectin (Homo sapiens) (UniProt P16581); test: BSK_SAg_Eselectin: BioMAP Diversity Plus: SAg Assay for Eselectin Biomarker Activity (AID 2283091); conditions: primary human HUVEC with PBMC; actives raise or lower the signal
Procedure, shortened: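 E-selectin ELISA readout at 24 h post-dosing in human umbilical vein endothelial cell/PBMC co-culture; gain or loss of signal fitted relative to DMSO baseline.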

[12] = read-out: Monokine induced gamma interferon (MIG), CXCL9 (gene 4283); test: BSK_SAg_MIG: BioMAP Diversity Plus: SAg Assay for Monokine induced gamma interferon (MIG) Biomarker Activity (AID 2283092); conditions: primary human HUVEC with PBMC; actives raise or lower the signal
Procedure, shortened: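 Values reflect bidirectional fitting of ELISA-measured MIG against DMSO vehicle, taken 24 h after dosing of a co-culture of human umbilical vein endothelial cells and peripheral blood mononuclear cells.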

[13] = BSK_SAg_PBMCCytotoxicity: PBMC Cytotoxicity Assessment in the BioMAP Diversity Plus: SAg Assay (AID 2283093); conditions: primary human HUVEC with PBMC;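 note: PBMC viability measured as Alamar Blue reduction fluorescence at 546/580 nm; fitted both ways against DMSO so a hit may be loss or gain of signal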
Procedure, shortened: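 HUVEC/PBMC co-culture; PBMC exposed to chemical 1 h before SEB and TSST-1 activation (20 ng/mL each), incubated 90 h, then Alamar Blue 6 h, fluorescence 546/580 nm. Bidirectional fit versus DMSO baseline.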

[14] = BSK_SAg_Proliferation: Cell Proliferation Assessment in the BioMAP Diversity Plus: SAg Assay (AID 2283095); conditions: primary human HUVEC with PBMC;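 note: relative cell number as total protein by SRB absorbance in sub-confluent culture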
Procedure, shortened: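 Readout is SRB-stained protein (560 nm) in a primary human HUVEC and PBMC co-culture; sub-confluent cultures are read at 96 h. Activity is fitted bidirectionally using DMSO as baseline.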

[15] = BSK_SAg_SRB: Viability Assessment in the BioMAP Diversity Plus: SAg Assay (AID 2283096); conditions: primary human HUVEC with PBMC;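 note: cells read one day after compound addition; hits may be either gain or loss of signal compared with DMSO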
Procedure, shortened: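 Human umbilical vein endothelial cells co-cultured with PBMC, read 24 h after compound dosing. Total protein measured by sulforhodamine B staining (0.1% SRB after 10% TCA fixation, absorbance 560 nm); bidirectional fit versus DMSO baseline.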

[16] = read-out: Interleukin-8 (IL8), CXCL8 (gene 3576); test: BSK_SAg_IL8: BioMAP Diversity Plus: SAg Assay for Interleukin-8 (IL8) Biomarker Activity (AID 2283094); conditions: primary human HUVEC with PBMC; actives raise or lower the signal
Procedure, shortened: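 In this co-culture of human umbilical vein endothelium with peripheral blood mononuclear cells, IL-8 is assayed by ELISA at 24 h. DMSO serves as baseline for bidirectional curve fitting.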

Tumor necrosis factor (Homo sapiens), sequence (P01375 whole entry, looked up): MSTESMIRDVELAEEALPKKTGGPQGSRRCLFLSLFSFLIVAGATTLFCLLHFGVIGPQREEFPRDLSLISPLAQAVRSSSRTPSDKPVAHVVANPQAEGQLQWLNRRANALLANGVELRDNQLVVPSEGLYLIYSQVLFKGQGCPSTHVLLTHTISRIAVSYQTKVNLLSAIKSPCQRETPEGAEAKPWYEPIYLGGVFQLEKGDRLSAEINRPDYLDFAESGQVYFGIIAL
E-selectin (Homo sapiens), sequence (P16581 whole entry, looked up): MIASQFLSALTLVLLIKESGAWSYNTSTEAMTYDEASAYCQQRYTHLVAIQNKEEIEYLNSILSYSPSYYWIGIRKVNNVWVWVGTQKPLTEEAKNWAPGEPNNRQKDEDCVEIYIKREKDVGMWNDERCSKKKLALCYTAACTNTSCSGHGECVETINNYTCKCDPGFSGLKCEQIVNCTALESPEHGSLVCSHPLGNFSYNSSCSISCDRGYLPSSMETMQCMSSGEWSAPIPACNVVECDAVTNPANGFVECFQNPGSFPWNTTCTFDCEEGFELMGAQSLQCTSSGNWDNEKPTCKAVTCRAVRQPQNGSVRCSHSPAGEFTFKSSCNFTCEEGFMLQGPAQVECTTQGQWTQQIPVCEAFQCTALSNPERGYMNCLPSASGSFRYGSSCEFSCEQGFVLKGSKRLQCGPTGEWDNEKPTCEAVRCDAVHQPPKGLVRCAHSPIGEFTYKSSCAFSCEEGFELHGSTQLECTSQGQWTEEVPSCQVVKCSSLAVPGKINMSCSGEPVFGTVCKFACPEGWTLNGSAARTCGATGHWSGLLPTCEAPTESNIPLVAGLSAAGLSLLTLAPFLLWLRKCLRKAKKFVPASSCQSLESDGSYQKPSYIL

SMILES	outcome [1]	outcome [2]	outcome [3]	outcome [4]	outcome [5]	outcome [6]	outcome [7]	outcome [8]	outcome [9]	outcome [10]	outcome [11]	outcome [12]	outcome [13]	outcome [14]	outcome [15]	outcome [16]	AC50 [7]	AC50 [4]
O=P(O)(O)OCCC(F)(F)C(F)(F)C(F)(F)C(F)(F)C(F)(F)C(F)(F)F	inactive	inactive	inactive	inactive	inactive	inactive	inactive	inactive	inactive	inactive	inactive	inactive	inactive	inactive	inactive			
CCCCC(CC)COP(=O)(O)OCC(CC)CCCC (stereo unspecified)	inactive	inactive	inactive	inactive	inactive	inactive	inactive	inactive	inactive	inactive	inactive	inactive	inactive	inactive	inactive			
C=C(C)C(=O)OCCC(F)(F)C(F)(F)C(F)(F)C(F)(F)C(F)(C(F)(F)F)C(F)(F)F	inactive	inactive	inactive	inactive	inactive	inactive	inactive	inactive	inactive	inactive	inactive	inactive		inactive	inactive	inactive		
CCc1c(Br)c(Br)c(Br)c(Br)c1Br	inactive	inactive	inactive	inactive	inactive	inactive		inactive	inactive	inactive	inactive	inactive		inactive	inactive	inactive	20 µM (active)	
FC(F)(F)C(F)(F)C(F)(F)C(F)(F)C(F)(F)C(F)(F)C(F)(F)C(F)(F)CCS	inactive	inactive	inactive	inactive	inactive	inactive	inactive	inactive	inactive	inactive	inactive	inactive		inactive	inactive			1.02 µM (active)
FC(F)(F)C(F)(F)C(F)(F)CI	inactive	inactive	inactive	inactive	inactive	inactive	inactive	inactive	inactive	inactive	inactive	inactive	inactive	inactive	inactive	inactive		
